Screens: PubChem BioAssay, several laboratories
Rows were chosen to be rich in hits. Some 12% of all compounds tested hit in one or more screens of this group.
WT yeast gro inh: growth inhibition of WT yeast, mitochondrial fusion screen; mitochondrial fusion phenotypic screen, WT strain; inhibition, % at 10 µM; 190,000 compounds, 2.1% hits; AID 1362; in the data active = inhibition above about 58%; tested in S. cerevisiae
Insulin prom inh: TRM-6 insulin promoter activity inhibition | TRM-6 cells (human fetal islet line), insulin promoter-eGFP reporter, imaging; reporter expression induced with tamoxifen | inhibition, % at 2 µM | 130,000 compounds, 0.9% hits;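 active = inhibition above the mean plus 3 SD, with well images judged a real hit on visual review, cut at about 60% in these data, passing the limit was not always enough; inconclusive = inhibition over the cutoff but images rejected on review; inactive = inhibition not above the cutoff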
ROMK primary: human ROMK K+ channel modulation, primary screen; P48048; Tet-inducible ROMK, thallium flux fluorescence; actives lie on both sides; B-score at 10 µM; 130,000 compounds, 2% hits;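 active = signal ratio slope over the read window, or its plate-corrected B-score, at least 3 SD from the plate mean, either direction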;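 also: B-score of the F/F0 ratio slope over 7 to 12 s after thallium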
Target sequence (P48048 whole entry, looked up): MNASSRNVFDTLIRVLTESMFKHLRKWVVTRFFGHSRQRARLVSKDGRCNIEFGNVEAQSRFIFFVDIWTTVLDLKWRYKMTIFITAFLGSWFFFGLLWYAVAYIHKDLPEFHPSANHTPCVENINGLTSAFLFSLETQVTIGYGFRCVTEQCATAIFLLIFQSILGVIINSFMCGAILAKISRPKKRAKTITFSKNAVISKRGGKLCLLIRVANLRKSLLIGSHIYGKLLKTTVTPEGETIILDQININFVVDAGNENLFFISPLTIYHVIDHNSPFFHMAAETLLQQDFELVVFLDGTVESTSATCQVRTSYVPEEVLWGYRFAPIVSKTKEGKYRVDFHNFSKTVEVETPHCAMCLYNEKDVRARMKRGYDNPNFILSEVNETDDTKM
Ins promoter up: MIN6 insulin promoter up-regulation | z-score at 5 µM | 190,000 compounds, 0.3% hits | MIN6 insulin promoter-GFP reporter, high-content imaging; stronger effect = higher value;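 active = z-score above 3 at 5 µM with at least 500 cells counted in the well; inconclusive = wells under 500 cells, flagged as cytotoxic or low count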
Lmaj promast: inhibitors of Leishmania major promastigote growth; Leishmania major promastigotes, resazurin fluorescence viability; 200,000 compounds, 9% hits; inhibition, % at 10 µM; AID 1063; in the data active = inhibition above about 50%;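 also: promastigotes grown with compound for 44 hours at 28 °C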
Cl transport mod: modulates chloride dependent transport by human KCC2; Q9H2X9; KCC2 cells, thallium flux FluoZin-2 fluorescence; B-score of Tl+ flux slope (higher = more flux/activation; lower = inhibition) at 10 µM; 190,000 compounds, 2.2% hits; AID 1456;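 active = thallium flux slope and its plate-corrected score both differing from the plate sample mean at a set confidence after two filtering rounds, in either direction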;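 also: slope of fluorescence scaled to starting intensity during 10 to 20 s after thallium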
The depositor's hits bear a star; ? = inconclusive; nt = not tested or not shown.

SMILES | WT yeast gro inh | Insulin prom inh | ROMK primary | Ins promoter up | Lmaj promast | Cl transport mod
O=C1CN(S(=O)(=O)c2ccc(Cl)cc2C(F)(F)F)CCN1 | -3 | nt | 0.31 | 0.71 | 11 | -0.0078
COc1ccc(N(C(=O)c2cccc(OC)c2OC)C2C=CS(=O)(=O)C2)cc1 (stereo not drawn) | -5 | nt | 0.37 | -0.41 | 1 | nt
CCn1c(CCCOc2ccc(Cl)cc2Cl)nnc1SCC(=O)Nc1cc(F)ccc1C | 79* | nt | nt | 0.13 | 2 | -0.71
CC(=O)Nc1ccc(NC(=O)c2ccc(-n3c(C)ccc3C)cc2)cc1 | -7 | -27 | 0.97 | -0.43 | 68* | -0.079
COC(=O)C1=C(C)NC(=O)CC1c1cc2c(cc1Br)OCO2 (stereo not drawn) | 8 | -19 | nt | 0.17 | -3 | 0.012
Cc1nc(Nc2ccc(Cl)c(Cl)c2)sc1C(=O)Nc1ccccc1 | 93 | nt | 0.41 | -0.6 | 3 | 0.4
CCNc1nc(NCC)nc(OCCNS(=O)(=O)c2ccccc2)n1 | nt | nt | -0.3 | 0.46 | nt | -0.14
CC(C)CC(c1nnnn1CCc1ccccc1)N1CCC(C(N)=O)CC1 (stereo not drawn) | -22 | 100* | 0.61 | nt | -2 | 0.045
Cc1ccc(NC(=S)N2CCC(C(N)=O)(N3CCCCC3)CC2)c(C)c1 | -10 | nt | nt | -0.25 | -5 | nt
Nc1c(-c2ccccc2)c(CN2CCOCC2)nn1-c1ccc(F)cc1 | 15 | nt | 1.1 | -0.14 | -3 | 0.22
COc1ccc(CN(C(=O)CN2C(=O)c3ccccc3S2(=O)=O)C(C(=O)NCC2CCCO2)c2ccncc2)cc1 (stereo not drawn) | 12 | nt | nt | 0.68 | -9 | -2
CNC(=O)N1CCN(C(=O)NC)CC1 | -8 | 6 | 0.41 | -0.64 | -6 | -0.1
Cc1cc2c(cc1C)CSC(c1ccc3ccccc3c1O)SC2 | 27 | 63* | 0.15 | 0.2 | -11 | nt
CC(C)(C)n1nnnc1C(c1cccnc1)N(Cc1ccccc1)Cc1cccs1 (stereo not drawn) | 81* | -46 | nt | -0.54 | 96* | -1.3
O=C(c1ccc(Br)s1)N1CCCC1 | 0 | 70* | 0.017 | -0.39 | -3 | 0.011
CCOc1ccc2c(c1)OC(c1ccc(C)cc1)(C(F)(F)F)NC2=O (stereo not drawn) | 60* | -61 | 1.2 | 0.33 | 100* | 1.7
COc1cc(NC(=O)c2ccc(C)cc2)c(OC)cc1NC(=O)CN1CCCCC1 | 5 | 32 | nt | nt | 62* | nt
Clc1cccc(OCCCN2CCCC2)c1Cl | 6 | -67 | -0.61 | -0.2 | 1 | 0.62
CSc1cccc(NC(=S)N2CCC(N(C)C(C)C)CC2)c1 | -16 | nt | -1.4 | 0.16 | 62* | -0.061
O=C(NCc1ccco1)c1ccc2ccccc2n1 | 28 | nt | -1.3 | -0.1 | -3 | nt
CCOC(=O)c1ccc(N2CCN(c3ccc(F)cc3)CC2)c(NC(=O)Nc2cccc(OC)c2)c1 | 0 | 0 | 0.69 | nt | 96* | 0.74
Cc1cc(C)n2nc(N)c(N=Nc3cccc(Cl)c3)c2n1 | 20 | 62* | -0.23 | -0.65 | -3 | -0.0051
COc1cc(C2CC(=O)OC3=C2C(=O)CC(C)(C)C3)cc(OC)c1OC (stereo not drawn) | -8 | nt | -1.3 | -0.59 | -7 | 2.5
Cc1ccc(CNC(=O)C2CCN(S(=O)(=O)N3CCOCC3)CC2)cc1 | -4 | nt | -0.71 | -0.55 | -6 | -0.69
COc1ccc(-c2noc(CSc3nnc(Cc4ccccc4)n3-c3cccc(C)c3)n2)cc1OC | 4 | -5 | nt | -0.85 | 54* | -0.82
SMILES | WT yeast gro inh | Insulin prom inh | ROMK primary | Ins promoter up | Lmaj promast | Cl transport mod
CN(C)[C@@H]1CCC[C@H]1OC(=O)C(c1ccccc1)c1ccccc1 | -14 | nt | 0.057 | -0.04 | 12 | 1.1
Cn1c(CCN2CCCCC2)nc2cc(NS(=O)(=O)c3ccc(Cl)cc3)ccc21 | 3 | nt | nt | -0.09 | nt | nt
O=C(Nc1ccc(Br)cc1)c1cccn1-c1ncc(C(F)(F)F)cc1Cl | 78* | -6 | nt | nt | 2 | nt
CCOC(=O)c1ccc2c(c1)n(CC)c(/C=C/Nc1ccccc1)[n+]2CC | 14 | 20 | nt | -0.77 | 25 | nt
CCCCCCOc1ccc(/C(C)=N/NC2=NCCN2)cc1[N+](=O)[O-] | 65 | 21 | 0.1 | -7.3 | 100* | -0.029
CCCn1nnnc1NC(=O)c1ccc2ccccc2c1 | 8 | nt | nt | -0.22 | -7 | 16*
CCN(CC)CC(O)COc1ccccc1C(=O)CCc1ccccc1 (stereo not drawn) | 17 | nt | -0.9 | -0.49 | 95* | nt
CCN(CC)S(=O)(=O)c1cc(NC(=O)C(C)N2CCc3ccccc32)ccc1C (stereo not drawn) | -12 | nt | 0.94 | -0.25 | 24 | 0.28
CCOc1ccccc1NC(=O)Cc1ccccc1OC | -12 | 81* | 0.44 | -0.35 | -1 | 1
CCCOc1ccc(C(CC(=O)O)NC(=O)c2ccc3c(c2)OCO3)cc1 (stereo not drawn) | -4 | -7 | 2.2 | -0.83 | -3 | nt
Cc1ccc(/C=N/n2c(-c3ccco3)n[nH]c2=S)s1 | 12 | -165 | 0.29 | -0.91 | -8 | 2.1
COc1ccc(/C=c2\sc3nc(=O)c(C)nn3c2=O)c(OC)c1 | -7 | nt | 1.1 | 0.05 | -10 | 0.17
COc1ccccc1CN(Cc1cc2cc(C)ccc2[nH]c1=O)Cc1nnnn1Cc1ccco1 | 12 | nt | nt | nt | 61* | -1.2
O=C(c1cccc2ccccc12)N1CCC(N2CCN(c3ccccc3)CC2)CC1 | -15 | nt | -0.84 | -0.39 | 95* | 1.1
Cc1nc2cc(-c3ccccc3)nn2c(C)c1CCC(=O)NCc1ccco1 | -14 | nt | nt | 0.86 | 2 | -0.94
COC(=O)Nc1ccc(S(=O)(=O)Nc2ccc(O)cc2)cc1 | -2 | 79* | nt | nt | -2 | 1.6
Cc1cccc(NC(=S)NNC(=O)c2csc3c2CCC(C)C3)c1 (stereo not drawn) | 37 | -7 | -0.29 | -1 | -9 | 25*
CC(Oc1cccc(Cl)c1)C(=O)NCCCCc1ccccc1 (stereo not drawn) | 35 | 30 | -0.46 | -0.47 | 48 | -0.7
CC1CC(C)CN(C(=O)c2ccc3c(c2NCCO)C(=O)c2ccccc2C3=O)C1 (stereo not drawn) | 28 | 39 | -2.4 | -0.43 | 99* | -1.5
COc1cccc2c1OC1(C)CC2NC(=O)N1 (stereo not drawn) | 14 | -7 | -0.0067 | -0.47 | -5 | -0.067
C/C(=N\NC1=NCCN1)c1ccc(N)c([N+](=O)[O-])c1 | nt | nt | nt | 0.57 | nt | 0.55
COc1ccc(O)c(CN2CCN(CCc3ccccc3)C(CCO)C2)c1 (stereo not drawn) | 2 | nt | -1 | -0.48 | 77* | 0.19
COc1cccc(OCCOCCNCCO)c1 | 1 | -45 | -0.6 | 0.07 | 9 | nt
COc1cccc(N=Nc2c(=O)[nH]n3c(C)cc(C)nc23)c1 | -1 | 53 | nt | 0.09 | 1 | -0.38
CNC(=O)c1csc(-c2ccncc2)n1 | -18 | 19 | nt | 0.1 | -6 | nt
Cc1ccc2[nH]c(=O)c(CN(CC3CCCO3)S(=O)(=O)c3c(C)ccc4nsnc34)cc2c1 (stereo not drawn) | 4 | -44 | nt | -0.47 | 95* | -0.33
